# From PubChem BioAssay (NCATS)
# Inconclusive results are not listed. A number with no mark means an inactive call. The source made the active and inactive calls. Calls follow the shape of the dose curve; as a rule, active = well fitted inhibition curve with a large enough effect; inconclusive = small, poorly fitted or top-dose-only effect; inactive = flat fitted curve, though single readings scatter. *1 amine or outer side, *2 acyl side, *3 side chain or, on linkers, in order; H or OH if unused. Where a SMILES comes first, the peptide text is derived from it. [ ]: non-standard residue; d: D form. X13 = O=C(C(CC(O)CO)O[*:1])[*:2]; NMeV = CN[CH](C(=O)O)C(C)C; NMeA = CN[CH](C)C(=O)O; βAla = NCCC(=O)O
# Tested on: NIH3T3
# Assay: Cytotoxic Profiling of Annotated Libraries Using Quantitative High-Throughput Screening (AID 1296008); as to max response: % is scaled to controls: 0 for no effect and ±100 for the full control effect
# Details: Five cell lines viability, CellTiter-Glo ATP luminescence, 48-72 h; max response: stronger effect = lower value
# Summary of the method: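 Cells exposed to compounds for 48 or 72 hr at 37 degrees Celsius. Viability read as ATP-coupled luminescence with CellTiter-Glo after 10 min at room temperature.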
# Also: nearly all actives have a fitted effect of over 60% in size.
Structure (SMILES),max response [%],outcome
Cc1nc2ccccc2c(-c2ccc3c4c(ccnc24)CCO3)c1[C@H](OC(C)(C)C)C(=O)O,-2.71,–
NC[C@H]1CCC[C@@H](CNC(=O)[C@@H](Cc2c[nH]c3ccccc23)NC(=O)N2CCC3(C=Cc4ccccc43)CC2)C1,-1.79,–
CCC(C)/C=C(C)/C=C/C1=CC2=C(Cl)C(=O)C(C)(OC(C)=O)C(=O)C2=CN1C(CCC(=O)O)C(=O)O (stereo not drawn),–,inactive
CC(C)C1NC(=O)C2CCCN2C1=O (stereo not drawn),–,inactive
C=CC1(C)CC2CCC3C(C)(C(=O)O)CCCC3(C)C2=CC1=O (stereo not drawn),-4.63,–
CC(C)C1(O)C=C2C(=O)CC3C(C)(C(=O)O)CCCC3(C)C2CC1 (stereo not drawn),–,inactive
COc1cccc(C)c1C(=O)O[C@@H]1C[C@H](O[C@H]2[C@H](O)C[C@H](O[C@@H]3CCC[C@H]4[C@H]3C=C[C@@H]3CCCC/C=C/[C@H]5C=C(C(=O)O)[C@@H](C)C[C@@]56OC(=O)C(=C6O)OC(=O)[C@@]34C)O[C@@H]2C)O[C@H](C)[C@H]1O,–,inactive
C=C(C(=O)OC)[C@]12O[C@@](C)(CC[C@@]3(O)/C(=C\C)C(=O)O[C@]3(C)C[C@@H]1OC(=O)C(CO)CN1CCCC1C(=O)O)CC2=O (stereo partly drawn),–,inactive
COC(=O)C1=CO[C@@H](O[C@@H]2O[C@H](CO)[C@@H](O)[C@H](O)[C@H]2O)[C@@H]2[C@@H](CO)[C@@H](O)C(O)[C@H]12 (stereo partly drawn),1.79,–
O=C(O)c1cc(O[C@@H]2O[C@H](CO)[C@@H](O)[C@H](O)[C@H]2O)ccc1O,–,inactive
C=C(CC/C=C(\C)C(=O)O)C1(O)CC=C(C)CC1 (stereo not drawn),–,inactive
CC(C)=CCc1cc(O[C@@H]2O[C@H](CO[C@@H]3OC[C@](O)(CO)[C@H]3O)[C@@H](O)[C@H](O)[C@H]2O)ccc1O,–,inactive
C=C1CCC2C(C)(C)CCC[C@]2(C)[C@H]1CC/C(C)=C/C(=O)O (stereo partly drawn),2.18,–
CCC(C)C1NC(=O)C2CCCN2C(=O)C(CC(O)CO)OC(=O)CCNC(=O)C(C)N(C)C(=O)C(C(C)C)N(C)C1=O (stereo not drawn) (cyclo([X13]PI[NMeV][NMeA][βAla]); configuration not given here),–,inactive
Cc1cc(-c2nncc3c(C(C)(C)C)c(OCc4ncnn4C)nn23)no1,1.34,–
C[C@@H]1O[C@@H](O[C@@H]2\C=C/C=C\C=C/C=C\C[C@H](C)OC(=O)/C=C\[C@H]3O[C@@H]3C[C@H](O)C[C@]3(O)C[C@@H](O)[C@@H](C(=O)O)[C@H](C2)O3)[C@H](O)[C@H](N)[C@@H]1O,3.56,–

Structure (SMILES),max response [%],outcome
CC(=O)c1ccc(O[C@@H]2OC[C@@H](O)[C@H](O)[C@H]2O[C@]2(CO)O[C@H](CO)[C@@H](O)[C@@H]2O)c(O)c1,–,inactive
C=C1CC[C@@H]2[C@@](C)(CO[C@@H]3O[C@H](CO)[C@@H](O)[C@H](O)[C@H]3O)[C@H](O)CC[C@@]2(C)[C@@H]1CC/C(C)=C/CO[C@@H]1O[C@H](CO)[C@@H](O)[C@H](O)[C@H]1O,-12.7,–
OC[C@@]1(O)CO[C@@H](OC[C@H]2O[C@@H](Oc3ccccc3)[C@H](O)[C@@H](O)[C@@H]2O)[C@@H]1O,–,inactive
NC1(c2ccc(NC(=O)c3ccnc(-c4cc(C(=O)O)ccn4)c3)cc2)CC1,–,inactive
OC[C@@]1(O)CO[C@@H](OC[C@H]2O[C@@H](OCc3ccccc3)[C@H](O)[C@@H](O)[C@@H]2O)[C@@H]1O,–,inactive
CC1(C)CC2C(O)C3=C(CC(C)(O)C2C1)C(=O)OC3 (stereo not drawn),–,inactive
COc1c2c(c(C)c3c1C(=O)OC3)OC1(C)CC(O)C34OC(O)(CCC3(C)C1C2)OC4(C)C (stereo not drawn),2.29,–
COc1cc(C2OCC3(O)C(c4ccc(O[C@@H]5O[C@H](CO)[C@@H](O)[C@H](O)[C@H]5O)c(OC)c4)OCC23O)ccc1O (stereo partly drawn),–,inactive
CC1=CC2=C(C)C(=O)[C@](C)(O)[C@H](O)C2=CO1,-3.34,–
C[C@]12CCC[C@](C)(C(=O)O)C1[C@@H](O)[C@@H](O)C13CC(CCC12)C(CO)(O[C@@H]1O[C@H](CO)[C@@H](O)[C@H](O)[C@H]1O)C3 (stereo partly drawn),–,inactive
C=C1CCC2C(C)(C(=O)O)CCCC2(C)C1CC/C(C)=C\CO (stereo not drawn),–,inactive
C=CC(C)(O)C1CC2C3(C)CCCC(C)(C)C3C(O)C(O)C2(C)O1 (stereo not drawn),-13.6,–
CC(C)(O)C1CCC2(C)CCCC(C)(O)C2C1 (stereo not drawn),–,inactive
CC(=O)O[C@H]1C[C@@]2(C)[C@@H](CC[C@H]3[C@@]4(C)C=CC(=O)[C@@H](C)[C@@H]4[C@H](OC(C)=O)C(=O)[C@@]32C)/C1=C(\CCC=C(C)C)C(=O)O,-2.17,–
COC(=O)C(Cc1ccccc1)NC(=O)c1ccccc1 (stereo not drawn),-1.1,–

# Tested on: HACAT
# Assay: qHTS assay to identify novel small-molecules to repurpose for Merkel cell carcinoma treatment (AID 1296009)
# Details: MCC and control cell lines, CellTiter-Glo viability, 72 h; at 44.8 µM (top of the series) unless noted
# Summary of the method: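 CellTiter-Glo luminescence after 72 hr compound exposure at 37 degree celsius gave cell viability. Libraries NPC and MIPE were run as 8- and 11-point dose responses; RLUs normalized to DMSO (negative) and no-cell (cytotoxicity) controls.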
row,Structure (SMILES),outcome
1,CC(=O)O[C@@H]1[C@H](O[C@@H]2O[C@H](CO)[C@@H](O)[C@H](O)[C@H]2O)[C@@H](O[C@@H]2O[C@@H](C)[C@H](O)[C@@H](O[C@@H]3O[C@H](CO)[C@@H](O)[C@H](O)[C@H]3O)[C@H]2O)[C@H](OC(=O)[C@]23CCC(C)(C)C[C@H]2C2=CCC4[C@@]5(C)C[C@H](O)[C@H](O[C@@H]6O[C@H](C(=O)O)[C@@H](O)[C@H](O)[C@H]6O)[C@@](C)(C(=O)O)C5CC[C@@]4(C)[C@]2(C)CC3)O[C@@H]1C (stereo partly drawn),inactive [at 9.27 µM]
2,CC(=O)OCC1OC(O[C@H]2CC[C@@]3(C)C(CC[C@]4(C)C3CC=C3[C@@H]5CC(C)(C)CC[C@]5(C(=O)O)CC[C@]34C)[C@]2(C)CO)C(O)C(O)C1OC1OC(C)C(O)C(OC2OCC(O)C(O)C2O)C1O (stereo partly drawn),inactive [at 9.27 µM]
3,CC1=C[C@@H]2[C@H]3[C@@H]4O[C@@](C)(CC[C@H]4O)[C@H]3CC(=O)[C@]23C(=O)N[C@@H](CC(C)C)[C@@H]3[C@@H]1C,inactive
4,COc1cccc(CN(C(=O)CC(C)(C)C)C2CC(C(=O)N3CCNCC3)N(Cc3ccc4c(c3)OCO4)C2)c1 (stereo not drawn),inactive
5,C/C=C/C=C/C(O)=C1/C(=O)[C@]2(C)C3/C(=C(O)/C=C/C=C/C)C(=O)C4(C)C1[C@]1(C)O[C@@]4(O)[C@@]3(C)O[C@@]12O,inactive [at 17.4 µM]
6,OC[C@H]1O[C@@H](OCCc2ccccc2)[C@H](O)[C@@H](O)[C@@H]1O,inactive
7,CCC(C)C(N)C(=O)NCCN1CCOCC1 (stereo not drawn),inactive
8,CC1CC2(O)OC(=O)C3=C2C(CCC3)[C@@]12C[C@@H](c1ccoc1)OC2=O (stereo partly drawn),inactive
9,Cc1nc2ccccc2c(-c2ccc3c4c(ccnc24)CCO3)c1[C@H](OC(C)(C)C)C(=O)O,inactive
10,NC[C@H]1CCC[C@@H](CNC(=O)[C@@H](Cc2c[nH]c3ccccc23)NC(=O)N2CCC3(C=Cc4ccccc43)CC2)C1,inactive
11,CCC(C)/C=C(C)/C=C/C1=CC2=C(Cl)C(=O)C(C)(OC(C)=O)C(=O)C2=CN1C(CCC(=O)O)C(=O)O (stereo not drawn),inactive [at 17.4 µM]
12,CC(C)C1NC(=O)C2CCCN2C1=O (stereo not drawn),inactive
13,C=CC1(C)CC2CCC3C(C)(C(=O)O)CCCC3(C)C2=CC1=O (stereo not drawn),inactive
14,CC(C)C1(O)C=C2C(=O)CC3C(C)(C(=O)O)CCCC3(C)C2CC1 (stereo not drawn),inactive
15,COc1cccc(C)c1C(=O)O[C@@H]1C[C@H](O[C@H]2[C@H](O)C[C@H](O[C@@H]3CCC[C@H]4[C@H]3C=C[C@@H]3CCCC/C=C/[C@H]5C=C(C(=O)O)[C@@H](C)C[C@@]56OC(=O)C(=C6O)OC(=O)[C@@]34C)O[C@@H]2C)O[C@H](C)[C@H]1O,inactive [at 9.27 µM]
16,C=C(C(=O)OC)[C@]12O[C@@](C)(CC[C@@]3(O)/C(=C\C)C(=O)O[C@]3(C)C[C@@H]1OC(=O)C(CO)CN1CCCC1C(=O)O)CC2=O (stereo partly drawn),inactive [at 17.4 µM]
17,COC(=O)C1=CO[C@@H](O[C@@H]2O[C@H](CO)[C@@H](O)[C@H](O)[C@H]2O)[C@@H]2[C@@H](CO)[C@@H](O)C(O)[C@H]12 (stereo partly drawn),inactive [at 17.4 µM]
18,O=C(O)c1cc(O[C@@H]2O[C@H](CO)[C@@H](O)[C@H](O)[C@H]2O)ccc1O,inactive
19,C=C(CC/C=C(\C)C(=O)O)C1(O)CC=C(C)CC1 (stereo not drawn),inactive
20,CC(C)=CCc1cc(O[C@@H]2O[C@H](CO[C@@H]3OC[C@](O)(CO)[C@H]3O)[C@@H](O)[C@H](O)[C@H]2O)ccc1O,inactive [at 17.4 µM]
21,C=C1CCC2C(C)(C)CCC[C@]2(C)[C@H]1CC/C(C)=C/C(=O)O (stereo partly drawn),inactive
22,CCC(C)C1NC(=O)C2CCCN2C(=O)C(CC(O)CO)OC(=O)CCNC(=O)C(C)N(C)C(=O)C(C(C)C)N(C)C1=O (stereo not drawn) (cyclo([X13]PI[NMeV][NMeA][βAla]); configuration not given here),inactive [at 17.4 µM]
23,Cc1cc(-c2nncc3c(C(C)(C)C)c(OCc4ncnn4C)nn23)no1,inactive
24,C[C@@H]1O[C@@H](O[C@@H]2\C=C/C=C\C=C/C=C\C[C@H](C)OC(=O)/C=C\[C@H]3O[C@@H]3C[C@H](O)C[C@]3(O)C[C@@H](O)[C@@H](C(=O)O)[C@H](C2)O3)[C@H](O)[C@H](N)[C@@H]1O,inactive
25,CC(=O)c1ccc(O[C@@H]2OC[C@@H](O)[C@H](O)[C@H]2O[C@]2(CO)O[C@H](CO)[C@@H](O)[C@@H]2O)c(O)c1,inactive [at 17.4 µM]
26,C=C1CC[C@@H]2[C@@](C)(CO[C@@H]3O[C@H](CO)[C@@H](O)[C@H](O)[C@H]3O)[C@H](O)CC[C@@]2(C)[C@@H]1CC/C(C)=C/CO[C@@H]1O[C@H](CO)[C@@H](O)[C@H](O)[C@H]1O,inactive [at 17.4 µM]
27,OC[C@@]1(O)CO[C@@H](OC[C@H]2O[C@@H](Oc3ccccc3)[C@H](O)[C@@H](O)[C@@H]2O)[C@@H]1O,inactive
